This is part of a sample that, as a whole, favours compounds with a hit. Of some 83,000 tested, about 20% had one in any assay.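 Assay: single dose, 48 h. Readout: percent growth (0 = no net growth; negative = cell death). Active: <10.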 Unmarked numbers belong to inactive results. Calls of active or inactive are those of the source.

The values that follow come from PubChem BioAssay (NCI).

This assay relates to MDA-MB-435 melanoma. In words: NCI-60 one-dose screen, 48 h (100 = growth as untreated, 0 = no growth, -100 = all killed). The following applies: 10 µM unless noted.
Turning to `C=C1C(=O)O[C@H]2[C@H]1CC/C(COC(=O)NCc1cc[nH]c1)=C\CC[C@@]1(C)O[C@@H]21`, the growth was 34.2%.

Take `CSc1nc2sc3c(c2c(=O)n1-c1ccc([N+](=O)[O-])cc1)CCCCC3`: the growth is 97%.

For `O=C(Nn1c2c(sc1=NCc1ccccc1)C(=O)c1ccccc1C2=O)c1cc2ccc1CCc1ccc(cc1)CC2`, the growth is -85.5% (active).

For `O=C(CN1C(=O)CCC1=O)Nc1ncc(Cc2ccc(F)cc2)s1`, the growth is 102%.

Turning to `Cc1ccc(NC(=S)NNC(=S)NNc2ccccc2)cc1C`, the growth is 110%.

As to `CCN(CC)CCOc1ccc(C(=C(C)c2ccc(Cl)cc2)c2ccc(OCCN(CC)CC)cc2)cc1`, the growth is -95.1% (active).

As to `COC(=O)[C@]1(C)CCC[C@]2(C)[C@H]3C[C@H]4C(C(C)C)=C[C@]3(CC[C@H]21)[C@H]1[C@@H]4[C@@H](OCCC#N)CC[C@@H]1OCCC#N`, the growth is 42.7%.

For `COc1ccc(-c2cc(-c3ccc(Cl)cc3)c(C#N)c(=O)n2CCCCC(=O)Nc2ccccc2N)cc1`, the growth was 39%.

For the compound `C=C1C(=O)O[C@H]2[C@H]1CC/C(COC(=O)NCc1ccc(Cn3c(=O)sn(CCI)c3=O)cc1)=C\CC[C@@]1(C)O[C@@H]21`, the growth is 57.1%.

As for `CC(=O)OC[C@]12CCC(C)(C)C[C@H]1[C@@]1(O)[C@H](O)C[C@@H]3[C@@]4(C)CCCNC(C)(C)[C@@H]4CC[C@@]3(C)[C@]1(C)CC2`, the growth is 109%.

Regarding `Cc1cc(=O)[nH]c2c(C#N)cnn12`, the growth was 104%.

Take `O=C(OCc1ccc2c(Cl)cc(Cl)c(O)c2n1)n1cncn1`: the growth is 27.9%.
